# Data taken from PubChem BioAssay (NCATS).
# Inconclusive results are not listed. Entries that show only a call come without a potency. Values without a mark were called inactive. Activity calls are given as the source filed them. Calls follow the shape of the dose curve; as a rule, active = well fitted inhibition curve with a large enough effect; inconclusive = small, poorly fitted or top-dose-only effect; inactive = no such curve, though single readings can be large or run the other way.
# Tested on: Zika virus NS2B-NS3 protease (linked construct)
# Experiment: Primary screen NINDS Rhodamine qHTS for Zika virus inhibitors (AID 1347160); also: nearly all actives have a fitted effect of over 55% in size
# Settings: purified NS2B-NS3 protease, Rhodamine110 substrate fluorescence; series mostly up to 57.1 µM
# Outline: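 Percent inhibition, normalized to uninhibited and enzyme-free controls, is fitted to a 4-parameter Hill equation. Fluorescence change comes from a 15-min cleavage of 1.5 microM bis-peptide Rhodamine110 substrate by 25 nM linked NS2B-NS3 at room temperature.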
SMILES,Potency,"activity change, negative = inhibition"
CC(C)=CCC/C(C)=C/CO[C@@H]1O[C@H](CO)[C@@H](OC(=O)/C=C/c2ccc(O)cc2)[C@H](O[C@@H]2O[C@@H](C)[C@H](O)[C@@H](O)[C@H]2O)[C@H]1O,inactive,–
N#C[C@@H]1C[C@H](F)CN1C(=O)CNC1[C@H]2CN(C(=O)c3ccc(F)cc3)C[C@@H]12 (stereo not given in full),inactive,–
COC(=O)N1CCC(n2ncc3c(N4CCOCC4)nc(-c4ccc(NC(=O)Nc5ccc(CO)cc5)cc4)nc32)CC1,inactive,–
CC1(C)CCCC2(C)C1CC=C1C(=O)OC(O)C12O (stereo not given),inactive,–
Clc1cc2c(NC3CCCC3)nnc(-c3ccncc3)c2cc1Cl,inactive,–
Cc1cc(C(N)=O)ccc1-n1c(CCC(=O)O)ccc1-c1ccc(-n2ccnc2)cc1,inactive,–
C[C@@H]1O[C@@H](O[C@H]2[C@H](O[C@H]3[C@H](O[C@H]4CC[C@@]5(C)C(CC[C@]6(C)C5CC=C5[C@@H]7CC(C)(C)C[C@@H](O)[C@]7(C)CC[C@]56C)[C@@]4(C)CO)O[C@H](C(=O)O)[C@@H](O)[C@@H]3O)OC[C@H](O)[C@@H]2O)[C@H](O)[C@H](O)[C@H]1O (stereo not given in full),inactive,–
C=C(C(=O)O)[C@@H]1CC[C@@]2(C)CC[C@H](O)[C@@]2(C(C)=O)C1,inactive,–
Cc1[nH]c2ccccc2c1CCNC(=O)c1ccccc1F,inactive,–
CC1=CC(=O)CC2C1(O)CCC(C)C21CC(c2ccoc2)OC1=O (stereo not given),inactive,–
C[C@@H]1O[C@@H](O[C@H]2[C@H](O[C@H]3[C@H](O)[C@@H](C(=O)O)O[C@@H](O[C@H]4CC[C@@]5(C)C(CC[C@]6(C)C5CC[C@]57OC[C@@]8(CCC(C)(C)CC85)[C@H](O)C[C@]76C)C4(C)C)[C@@H]3O[C@@H]3O[C@H](CO)[C@@H](O[C@@H]4OC[C@@H](O)[C@H](O)[C@H]4O)[C@H](O)[C@H]3O)O[C@H](CO)[C@H](O)[C@@H]2O)[C@H](O)[C@H](O)[C@H]1O (stereo not given in full),–,-19.8% [at 10.7 µM]
CC1=CCC2C(C)(C)CCC[C@]2(C)[C@@]12CC[C@](C)(CC(=O)O)O2 (stereo not given in full),inactive,–
COc1ccc(-c2nc(-c3ccc(-c4cccc(Cl)c4)o3)[nH]c2-c2ccc(OC)cc2)cc1,inactive,–
N#Cc1c(Oc2ccc(F)c(NC(=O)Cc3cccc(C(F)(F)F)c3)c2)ccc2nc(NC(=O)C3CC3)sc12,inactive,–
CCOCc1cc(OC)c(-c2ccc(C[C@H](NC(=O)c3c(F)cccc3F)C(=O)O)cc2)c(OC)c1,inactive,–
CCCn1c(=O)c2[nH]c(-c3ccc(OCC(=O)O)cc3)nc2n(CCC)c1=O,inactive,–
C=CCC1=C[C@]2(OC)[C@H](C)[C@@H](c3ccc(O)c(OC)c3)O[C@]2(OC)CC1=O,inactive,–
CC1=CC(=O)C2(OC3OC(C)C(O)C(OC(=O)/C=C/c4ccccc4)C3O)C=COC(OC3OC(CO)C(O)C(O)C3O)C12 (stereo not given),inactive,–
COc1cc(Br)c(Nc2nc(-c3c(C)nc4ncccn34)cs2)c(Br)c1,inactive,–
C=C(C)C(=O)O[C@H]1CC2=CC(C/C(C)=C\[C@H]3OC(=O)C(=C)[C@H]13)OC2=O (stereo not given in full),inactive,–
C[C@@H]1CC[C@]2(C(=O)O)CC[C@]3(C)C(=CCC4[C@@]5(C)C[C@@H](O)[C@H](O)[C@@](C)(CO)C5CC[C@]43C)C2[C@]1(C)O (stereo not given in full),inactive,–
C=C(CO[C@@H]1O[C@H](CO[C@@H]2OC[C@](O)(CO)[C@H]2O)[C@@H](O)[C@H](O)[C@H]1O)C1Cc2cc(C(C)=O)ccc2O1 (stereo not given in full),inactive,–
O=C1CCC(c2ccccc2)(C2CCN(Cc3ccc(I)cc3)CC2)C(=O)N1 (stereo not given),inactive,–
Cc1ccc(S(=O)(=O)Nc2ccccc2N2CCCCC2)s1,inactive,–
Cc1cc(Nc2ccc(NC(=O)c3ccc(Nc4ccnc5ccccc45)cc3)cc2)nc(N)n1,inactive,–
COc1c2c(c(C)c3c1C(=O)OC3)OC1(C)CC(O)C34OC(OC)(CC(OC(C)=O)C3(C)C1C2)OC4(C)C (stereo not given),inactive,–
OC[C@H]1O[C@@H](OCCc2ccccc2)[C@H](O[C@@H]2OC[C@](O)(CO)[C@H]2O)[C@@H](O)[C@@H]1O,inactive,–
Cc1cc(N2CCN([C@@H]3CN[C@H](C(=O)N4CCSC4)C3)CC2)n(-c2ccccc2)n1,inactive,–
COc1ccc(CCC(=O)c2c(O)cc(O)cc2O[C@@H]2O[C@H](CO)[C@@H](O)[C@H](O)[C@H]2O)cc1,inactive,–
CC1=CC(=O)CC(C)(CO)C1(O)/C=C/C(C)O[C@@H]1O[C@H](CO)[C@@H](O)[C@H](O)[C@H]1O (stereo not given in full),inactive,–
